Test results from the supplement of paper PMC4709259.
Where a name gives a salt, the structure may show the parent alone. ± gives the standard deviation.

Experiments:
[1] = test system: Jurkat; assay: mean cell size (FSC-A) relative to DMSO control (fraction of control); higher = larger cells; settings: 48 h
Method in brief: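 Jurkat cells seeded at 600 cells/µl were incubated 1 h, then exposed for 48h to the Enzo Screen-Well FDA Approved Drug Library v2.0 at 25µM in 0.9% (v/v) final DMSO. Drugs that cut counts below 20% of controls were diluted 10-fold and retested, down to 25nM. Cell count and mean cell size (forward scatter area) were read on an Accuri C6 flow cytometer, relative to solvent-only controls. Plates held 6-12 controls; values are means of 3 biological replicates.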

[2] = test system: Jurkat; assay: cell count relative to DMSO control (fraction of control); higher = more cells (less growth inhibition); settings: 48 h

Structure (SMILES)	mean cell size [1]	cell count [2]
Cc1ccccc1C(OCCN(C)C)c1ccccc1 (stereo not drawn) [Orphenadrine Citrate] (concentration: 25 µM)	0.975 ± 0.056	0.742 ± 0.13
Cc1cnc(NC(=O)C2=C(O)c3ccccc3S(=O)(=O)N2C)s1 [Meloxicam] (concentration: 25 µM)	0.9071 ± 0.0086	0.808 ± 0.066
CN1CCc2cccc3c2[C@H]1Cc1ccc(O)c(O)c1-3 [Apomorphine·HCl Hemihydrate] (concentration: 2.5 µM)	1.031 ± 0.0071	0.444 ± 0.071
C#C[C@]1(O)CC[C@H]2[C@@H]3CCC4=CCCC[C@@H]4[C@H]3C(=C)C[C@@]21CC [Desogestrel] (concentration: 25 µM)	0.943 ± 0.018	1.03 ± 0.027
CCC[C@@H]1C[C@@H](C(=O)N[C@@H]([C@H]2O[C@H](SC)[C@H](O)[C@@H](O)[C@H]2O)[C@H](C)Cl)N(C)C1 [Clindamycin·HCl] (concentration: 25 µM)	1.07 ± 0.062	0.805 ± 0.14
N=C(N)NC(=O)Cc1c(Cl)cccc1Cl [Guanfacine·HCl] (concentration: 25 µM)	0.956 ± 0.059	0.695 ± 0.13
CCc1c2c(nc3ccc(OC(=O)N4CCC(N5CCCCC5)CC4)cc13)-c1cc3c(c(=O)n1C2)COC(=O)[C@]3(O)CC [Irinotecan·HCl] (concentration: 250 nM)	1.05 ± 0.038	0.414 ± 0.034
CCC[C@H](N[C@@H](C)C(=O)N1[C@H](C(=O)O)C[C@@H]2CCCC[C@@H]21)C(=O)OCC [Perindopril Erbumine] (concentration: 25 µM)	0.995 ± 0.051	0.637 ± 0.091
C#C[C@]1(O)CC[C@H]2[C@@H]3CCC4=CC(=O)CC[C@@H]4[C@H]3CC[C@@]21C [Norethindrone] (concentration: 25 µM)	0.948 ± 0.024	0.901 ± 0.084
Nc1nc(=O)n([C@@H]2CS[C@H](CO)O2)cc1F [Emtricitabine] (concentration: 25 µM)	1.03 ± 0.019	0.581 ± 0.14
CCC[C@@H]1C[C@@H](C(=O)N[C@@H]([C@H]2O[C@H](SC)[C@H](O)[C@@H](O)[C@H]2O)[C@@H](C)O)N(C)C1 [Lincomycin·HCl] (concentration: 25 µM)	1.1 ± 0.045	0.754 ± 0.11
O=C(NCC1CCCCN1)c1cc(OCC(F)(F)F)ccc1OCC(F)(F)F (stereo not drawn) [Flecainide Acetate] (concentration: 25 µM)	0.97 ± 0.014	0.725 ± 0.033
CCOC(=O)c1ncn2c1CN(C)C(=O)c1cc(F)ccc1-2 [Flumazenil] (concentration: 25 µM)	0.95 ± 0.014	0.87 ± 0.025
CC(C)c1ccc2oc3nc(N)c(C(=O)O)cc3c(=O)c2c1 [Amlexanox] (concentration: 25 µM)	0.923 ± 0.018	0.469 ± 0.12
COc1cc(C(=O)NS(=O)(=O)c2ccccc2C)ccc1Cc1cn(C)c2ccc(NC(=O)OC3CCCC3)cc12 [Zafirlukast] (concentration: 25 µM)	0.959 ± 0.06	0.381 ± 0.062
COc1ccc2cc(CCC(C)=O)ccc2c1 [Nabumetone] (concentration: 25 µM)	0.938 ± 0.032	0.888 ± 0.058
Cc1ccc(S(=O)(=O)NC(=O)NN2CCCCCC2)cc1 [Tolazamide] (concentration: 25 µM)	1.03 ± 0.053	0.657 ± 0.12
CC(=O)OCC(=O)[C@@]12OC3(CCCC3)O[C@@H]1C[C@H]1[C@@H]3CCC4=CC(=O)C=C[C@]4(C)[C@@]3(F)[C@@H](O)C[C@@]12C [Amcinonide] (concentration: 25 µM)	0.994 ± 0.064	0.823 ± 0.039
O=c1[nH]cnc2c1ncn2[C@H]1CC[C@@H](CO)O1 [Didanosine] (concentration: 25 µM)	0.9758 ± 0.0048	0.462 ± 0.15
NCCc1ccc(O)c(O)c1 [Dopamine·HCl] (concentration: 25 µM)	0.951 ± 0.029	0.909 ± 0.097
CC(C)[N+]1(C)[C@@H]2CC[C@H]1CC(OC(=O)C(CO)c1ccccc1)C2 (stereo partly drawn) [Ipratropium·Br] (concentration: 25 µM)	1.01 ± 0.029	0.704 ± 0.18
O=S(=O)(O)CCS [Mesna] (concentration: 25 µM)	1.06 ± 0.026	0.769 ± 0.16
CNC(=O)c1cc(Oc2ccc(NC(=O)Nc3ccc(Cl)c(C(F)(F)F)c3)cc2)ccn1 [Sorafenib Tosylate] (concentration: 2.5 µM)	0.919 ± 0.022	0.999 ± 0.032
CC(C)(C)NCC(O)COc1cccc2c1CC(O)C(O)C2 (stereo not drawn) [Nadolol] (concentration: 25 µM)	0.928 ± 0.041	0.487 ± 0.059
